About 83,000 compounds went through this panel and 20% of them were active in at least one assay; those are over-represented in the sample as a whole.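 Activity criterion: percent growth below 10, measured after cells in 96-well plates were exposed to a single compound concentration for 48 hours.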 Unmarked numbers belong to inactive results. The source made the active and inactive calls.
Tested on: A549/ATCC NSCLC
Test: NCI-60 one-dose screen, 48 h (100 = growth as untreated, 0 = no growth, -100 = all killed)
Settings: 10 µM unless noted
Experimental: Growth inhibition of the A549/ATCC human Non-Small Cell Lung tumor cell line is measured as a screen for anti-cancer activity. Cells are grown in 96 well plates and exposed to the test compound for 48 hours. Compounds are tested at a single concentration, which is 10^-5 M for most compounds. The reported endpoint is percent growth (GI% or GIPRCNT), where numbers from 0 - 100% represent growth inhibition, and numbers from -100% - 0 represent cell death. For example, a value of 40 represents 60% growth inhibition. A value of 0 means no net growth occurred over the course of the experiment. A value of -40 indicates 40% of cells at the beginning of the experiment died by the end of the experiment. A value of -100 means all cells are dead at the end of the experiment.
NCI-60 Human Tumor Cell Lines Screen was performed using the standard one-dose NCI protocol, which is described in more detail at https://dtp.cancer.gov/discovery_development/nci-60/default.htm.
Compounds with GIPRCNT values below 10 were considered active. Activity score was based on GIPRCNT using the following formula: […]
Score is 0 for GIPRCNT values of 100 or above, 50 for GIPRCNT values of 0, and 100 for GIPRCNT values of -100.

Compared with `C=CCc1c(O)c(C(=O)/C=C/c2ccc(Cl)cc2)c(OC)c2ccoc12`, `C=CCn1c(SCC(=O)Nc2ccc(C(=O)/C=C/c3cc4cc(OC)ccc4nc3Cl)cc2)nnc1-c1ccc(Br)cc1` is higher in growth: 47.3% for the first, 70.7% for the second.

Compared with `CC1=Nc2cnc(Nc3ccc(OCCN4CCCCC4)cc3)nc2Nc2ccccc21`, `O=C1Nc2ccccc2/C1=C\c1nc(-c2ccccc2F)n2ccccc12` is lower in growth: 77.2% for the first, 26.5% for the second.

First: COc1cc(NC(C)CCCNC(C)C)c2ncccc2c1OC (stereo not given)
Second: CCNC(=O)c1[nH]cc(-c2ccccc2)c1-c1cc(OC)c2c(c1OC)OCO2
The growth of the first is higher: 102% for the first, 96% for the second.

Compared with `O=C1/C(=C/c2ccc(-c3ccc(Br)cc3)o2)SC(=S)N1CCc1ccc(O)cc1`, `O=C(c1ccc(-c2ccccc2)cc1)c1ccc([N+](=O)[O-])cc1` is higher in growth: 67.5% for the first, 114% for the second.

First: CN[C@]12CC3(C=CC(=O)C=C3)O[C@@]1(Cc1ccc(OC)cc1)N(C)C(=O)N2
Second: Cn1ccnc1C(=O)C(=O)Nc1ccc(CC(=O)Nc2ccccc2)cc1
The growth of the first is lower: 79.7% for the first, 108% for the second.

Compared with `CCCCCCCCn1ccc2cc(NC(=O)Cn3cc(CN4CCCCC4)nn3)ccc21`, `N#Cc1c(-c2ccccc2)cc(-c2ccccc2)n(CCCCCC(=O)Nc2ccccc2N)c1=O` is higher in growth: 25.2% for the first, 71.2% for the second.

First: COC(=O)[C@]1(C)CCC[C@]2(C)[C@H]3C[C@H]4C(C(C)C)=C[C@]3(CC[C@H]21)[C@H]1[C@@H]4[C@@H](OCCC#N)CC[C@@H]1OCCC#N
Second: COC(=O)/C(CCC=C(C)C)=C1\[C@@H](OC(C)=O)C[C@@]2(C)[C@H]1C[C@@H](O)[C@H]1[C@@]3(C)CC[C@H](NCCN)[C@@H](C)[C@@H]3CC[C@@]12C
The growth of the first is lower: 37.4% for the first, 88.9% for the second.

First: O=C1CNC(c2ccccc2)C(c2ccccc2)N1 (stereo not given)
Second: O=C(CSc1nc(-c2ccccc2)[nH]c1S(=O)(=O)c1ccccc1)NC1CC1
The growth of the first is higher: 93.5% for the first, 42.1% for the second.

First: Cc1cc(=O)[nH]c2c(C#N)cnn12
Second: N#Cc1nn(-c2cc(=O)[nH]c3ccc(Cl)cc23)c(N)c1C#N
The growth of the first is lower: 97.5% for the first, 98.3% for the second.

Compared with `COC(=O)c1cc(-c2ccccc2)[nH]c1N/N=C/c1c(Cl)cccc1Cl`, `Cc1nc2sc(C(=O)Nc3ccccc3)c(N)c2cc1C(=O)c1ccccc1` is higher in growth: 21.7% for the first, 23.7% for the second.

Compared with `O=c1oc2ccc([N+](=O)[O-])cc2cc1Br`, `O=C1NC(=O)c2c1c1c3ccccc3ccc1c1[nH]c3ccc(Br)cc3c21` is lower in growth: 108% for the first, 18.8% for the second.

First: CC1(C)CC2=C3C=C[C@@H]4[C@@]5(C)CCC(=O)C(C)(C)[C@@H]5CC[C@@]4(C)[C@]3(C)CC[C@@]2(C(=O)O)CC1=O
Second: CCCCN[C@H]1CC[C@@]2(C)[C@@H](CC[C@@]3(C)[C@H]2[C@H](O)C[C@H]2/C(=C(\CCC=C(C)C)C(=O)OC)[C@@H](OC(C)=O)C[C@@]23C)[C@@H]1C
The growth of the first is lower: 48.3% for the first, 103% for the second.

Compared with `N#Cc1c(NC(=O)c2ccccc2)sc2c1CCC(=O)C2`, `CNC(=O)c1c(NC(=O)c2ccc(C(F)(F)F)cc2)sc2c1CCC(=O)C2` is lower in growth: 52.7% for the first, 13.7% for the second.

Compared with `O=C(Nc1nc2ccc(F)cc2s1)c1cccnc1Nc1ccc(Cl)cc1`, `O=C(c1ccc(Cl)cc1)N1CCN(c2ccnc3cc(Cl)ccc23)CC1` is higher in growth: 31% for the first, 87% for the second.

Compared with `COc1ccc(/C(C)=C(/c2ccc(OCCCN(C)C)cc2)c2ccc(OC(=O)Cc3ccccc3)cc2)cc1`, `COc1cc(CNS(=O)(=O)c2ccc(C)cc2)ccc1OCc1cn(-c2ccc(F)cc2)nn1` is higher in growth: 58.4% for the first, 93.8% for the second.

Compared with `COc1cc(CNC(=O)/C=C/C=C/c2ccc3c(c2)OCO3)ccc1OCc1cn(-c2ccc(C)c(C)c2)nn1`, `Cc1ccc(NC(=S)NNC(=S)NNc2ccccc2)cc1C` is higher in growth: 80.4% for the first, 101% for the second.

With `COC(=O)c1n[nH]c2ccc3nc(-c4cn[nH]c4C(F)(F)F)c4c(c3c12)CCCC4` the growth was 39%.

For `COC(=O)c1cc(-c2ccc(OC)cc2)[nH]c1N/N=C/c1c(Cl)cccc1Cl`, the growth was 5.26% (active).
With `O=C(N/N=C/c1ccc(F)cc1)c1ccc(C(F)(F)F)nc1Nc1cccc(C(F)(F)F)c1` the growth was -10.9% (active).
In the case of `Cn1cc(-c2csc(-c3c[nH]c4ccc(Br)cc34)n2)c2cnccc21`, the growth is reported as -77.5% (active).
In the case of `O=[N+]([O-])C1C(c2ccccc2)C12c1ccccc1-c1ccccc12` (stereo not given), the growth is reported as 8.59% (active).
With `O=C1c2cccc(NCCN=Cc3cc(O)ccc3O)c2C(=O)c2c(NCCN=Cc3cc(O)ccc3O)cccc21` the growth was -55.6% (active).
In the case of `Clc1ccc(Nc2nnc(COc3ccccc3)c3ccccc23)cc1`, the growth is reported as 4.64% (active).
`O=C1N(Cc2ccccc2Cl)c2ccccc2C12NN=C(c1cccc(Cl)c1)S2` (stereo not given) was tested, and the growth was -63.7% (active).

Source: PubChem BioAssay (NCI)
